# Source: the supplement of paper PMC6555819
# Legend:
# Assay in all cases: PBM binding z-score (relative to random genomic background probes); higher = stronger binding; sequences stand for … in GC…GCGATTGACAGCGTAGAATGAAGG
# [1] = tested on: RARb homodimer (NR concentration 270 nM)
# Outline: (§1)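 Custom Agilent 4×180K protein-binding microarrays carried double-stranded probes. Their 34-nt variable regions held direct-repeat seeds, single-nucleotide variants, half-site ablations and random human genomic background sequences. Arrays were incubated 1 h with ligand-free nuclear receptor dimers in PBS pH 7.4, 2% milk, 0.02% Triton X-100, 1 mM DTT, 0.2 mg/mL BSA and 0.4 mg/ml salmon testes DNA. Antibodies against each partner (one per run) detected binding, and scanned fluorescence was regression-normalized. Binding z-scores use random background probes as reference.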
# [2] = tested on: RARg:RXRa (NR concentration 270 nM, RXRa partner concentration 90 nM)
# Outline: as §1
# [3] = tested on: RARg homodimer (NR concentration 270 nM)
# Outline: as §1
# [4] = tested on: RXRa DBDmut IVT, anti-RXR (DBD mutation: RXRa K156A/R161A, NR concentration 90 nM)
# Outline: as §1
# [5] = tested on: RXRa homodimer (NR concentration 180 nM)
# Outline: as §1
# [6] = tested on: THRa:RXRa (NR concentration 90 nM, RXRa partner concentration 90 nM)
# Outline: as §1
# [7] = tested on: THRa homodimer (NR concentration 90 nM)
# Outline: as §1
# [8] = tested on: VDR homodimer (NR concentration 270 nM)
# Outline: as §1
Sequence,PBM binding z-score [1],PBM binding z-score [2],PBM binding z-score [3],PBM binding z-score [4],PBM binding z-score [5],PBM binding z-score [6],PBM binding z-score [7],PBM binding z-score [8]
CCTTACCGGTCACTGACAGGTTATAGCATTTGGA,2.7,3.19,3.15,0.586,1.2,1,0.662,0.617
TGAATGAGGTTATAAGATCAGGCAACGTTGCAAA,0.151,1.57,0.908,0.405,2.11,1.85,0.127,0.105
ATCGCTAGGTAAAAGTTCAGTGAATCCCGAGGAT,2,1.37,1.46,0.265,1.64,0.795,-0.348,1.16
GCTAGTTGGTCAGTAAAAAGTCACACACCGGTCG,1.33,0.522,0.701,0.212,0.223,0.00328,-0.343,0.168
TCGAGTAGGTTAGGGGCATTCAAAATGGCGTCGA,0.918,0.367,0.48,0.614,0.622,1.06,0.276,1.43
TAGCCTAGGTCGTGCGGGCCAGTATAGTGTCGGC,0.429,0.705,0.719,-0.774,0.344,0.675,-0.487,-0.502
GCTAGTTGGTCAGTAAAAGGTCACACACCGGTCG,5.15,5.32,4.87,0.715,5.2,3.52,2.08,1.99
CCGACTGGGACATAAGGTTACCATAAGCCAGCCC,1.42,0.813,0.738,-0.237,1.01,2.26,1.7,-0.0177
CAAACTAAGTCACGAAAGGTCAAAGTCGAATGAC,5.04,6.02,5.67,0.992,6.79,4.42,1.2,2.58
CCTAGTTGGTCAAGGTCACCCACGCTATAGGTAC,4.38,4.42,4.75,1.81,4.47,4.22,4.66,4.05
TCTGCTAGGTCAGTTGATCAGCTAACGAGCTGCC,2.08,2.57,3.41,0.576,0.945,1.28,0.115,-0.722
ATCTCTAGGTAACAAGTTCAGTGATAGAGAGGAC,1.92,1.05,1.57,1.06,0.757,1.38,0.931,2.93
CCGACTGGGGGAAAGGTTACCATACTCAGTACGA,2.1,2.79,1.78,0.141,3.06,2.14,0.672,0.298
CCTACTGGGCCAAAGGTCATTGGTTCCAATGCTC,4.8,5.8,4.77,0.919,6.11,3.37,0.894,2.85
GATACAGGGTCAGCTAGAGGACAGAGTATGGAAA,3.71,6.86,4.97,1.16,4.03,3.79,1.05,0.873
GCTAGCAGGCCATTTGGGACACTCAATGACGGGC,-0.366,-0.267,0.308,-0.237,-0.122,0.63,-0.00643,-0.65
TCTATTAGTTGATAAGGGCAACCGAAACAGCGGA,1.39,0.857,0.844,1.2,0.562,1.4,0.878,0.573
CCTAGTTGGTCAAGAGGTCACACACCGGATATGA,5.08,6.18,5.31,1.37,6.37,4.15,2.75,3.07
TAGCCTAGGTCATTGGGCCATTATAGTACGCATC,3.07,4.19,4.28,1.85,2.96,3.07,1.24,1.44

Sequence,PBM binding z-score [1],PBM binding z-score [2],PBM binding z-score [3],PBM binding z-score [4],PBM binding z-score [5],PBM binding z-score [6],PBM binding z-score [7],PBM binding z-score [8]
TCTTATAGATCAAAGGTTAAGAAAGCCGAAGCCT,1.4,2.16,1.15,1.21,3.93,1.51,-0.709,0.214
TAGCCTCGGTCAGATCGGGCCAGTATACGCTATA,0.82,0.738,1.98,-1.02,-0.0826,2.41,-1.11,-1.63
GGAACGAGGGCAAGTTAATAGCAGAGTTTGATGG,1.35,1.46,2.01,2.29,0.717,1.2,-0.0334,1.6
TGTTGTAGATCAAGCAGGTTAAGAAAGCCTGAGT,0.0369,-0.0637,0.062,-1.02,-0.024,0.0864,-0.545,-0.058
TCGAGTAGGTTATCAATGGGGCATTCAGCTTTCT,0.483,0.919,0.272,0.822,0.432,0.0952,-0.223,-0.119
ATATGTAGGTTAAGGCTCATTCAGGTTGGTTCGC,0.698,0.684,0.622,0.534,0.844,0.76,0.71,0.761
TCTGCTAGGTTAGTTGGTCAGCTAACGAGCTGCC,-0.0655,0.00476,-0.189,-0.0929,-0.323,-0.551,-1.24,-1.15
TAGCCTAGGTCAGGTCGGGCCAGTATACGCTATA,2.67,2.95,4.12,-0.81,1.62,3.92,0.761,0.0294
AGTCAAAGTTCATCTAGGTAACTTAAGATATGCT,3.54,5.3,5.5,4.71,4.34,3.05,0.221,5.32
TCTCCTAGGTCAGTTGGTCAGCTAACGAGCTGCC,2.95,3.2,3.85,1.16,1.38,1.79,0.747,0.116
TCTATTAGTTGATTAGGGCAGCCGAAACAGCGGA,0.418,0.585,0.628,1.14,0.439,0.393,0.285,0.654
AGAATGAGGCTACCAAAGATCAGGGAAACGCTTG,-0.364,0.21,0.34,-0.268,0.156,0.463,-0.609,-0.541
CCTTACGGGACACTCCAGGTTATAGCATCGGAGT,0.585,0.478,0.691,0.129,0.276,1.84,0.457,0.239
CGAACTAGGTCAACCAGGACAGTGAATACATTGA,3.24,4.4,5.25,1.8,2.99,3.53,1.82,1.85
CCTAGTTGGTCAGGAGGTCACACATCGGATATGA,4.48,4.62,4.11,0.662,4.21,3.39,2.2,2.7
CCAGACAGGTGAAAGGTACCTCAGTCTGGTACGC,0.251,0.666,0.394,-0.333,1.32,0.325,-0.329,-0.438
AATACAGGGTCATCGTAGACCAGAGTACGCACAG,3.31,5.66,5.19,3.73,6.72,3.67,1.24,4.03
GCTATTAGTTGAAAGGGCAACCCAATGATTCTCG,1.98,1.31,1.34,1.09,1.3,0.458,-0.122,0.235
TGTCAAAGTTTAAAGGTAACGTAAGTATCCACAC,1.36,2.26,1.75,1.11,2.1,1.99,-0.137,0.446

Sequence,PBM binding z-score [1],PBM binding z-score [2],PBM binding z-score [3],PBM binding z-score [4],PBM binding z-score [5],PBM binding z-score [6],PBM binding z-score [7],PBM binding z-score [8]
GGAACGAGGGCAAGTCGATAGCAGAGTTTGATGG,1.18,1.36,2,1.89,0.701,0.983,-0.0774,1.08
TCGTGTAGATCAGCAGGTTAAGAAAGCTGGCCAA,-0.0746,-0.298,-0.396,0.345,-0.115,0.0652,-0.429,-0.282
CCAGACAGGTGAGAAGGTAACTCACCCTCGATTA,0.972,0.89,0.67,0.134,0.806,0.55,0.193,-0.0144
CCTACTGGACCATTCAGAGGTCATTGATCATATG,4.13,3.53,2.94,1.51,3.99,3.04,2.32,4
TCTTGTAGATCAGAAGGTTAAGAAAGCTGGCCAA,1.17,0.818,0.198,0.89,1.31,0.538,-0.485,-0.118
GCTGCTAGGTCAACTGATGGTCAGCTGAAGCTCG,3.56,5.1,5.51,1.55,2.82,3.12,1.05,-0.0434
CCTACTGGGCCATCAGGTCATTGACATCAACGTT,2.72,1.97,2.1,0.333,1.81,3.22,3.14,1.41
AGAACGAGGGCACGGTGAGTTGATAGCAGAGTAG,1.6,2.2,2.31,1.82,1.53,2.18,0.165,2.1
ACTAGAAGGCCAAGTTTGGGTCACTCAAACAAAG,2.88,3.27,2.36,0.0906,1.29,3,1.32,0.626
AATACAGGGTCATCGTAGGCCAGTGTACGCACAG,3.7,5.65,5.19,3.59,6.76,4.57,1.49,2.98
AATACAGGGTCCCTAGGCCAGAGTAGGTACGAAT,-0.162,0.119,0.25,-0.442,0.211,0.106,-0.229,0.0969
CAAATTAGGTCAAGGTCAAAGTCGGTTTGTGCCA,5.11,6.43,7,3.32,6.65,4.42,4.59,4.95
ACAGACAGGTGATGAAGGTAACTCATGCTATCAT,0.0338,0.394,0.615,-0.0265,0.382,0.149,-0.485,-0.456
CAAACTAGGTCACAGAGGCCAAAGTCCGTGCGTA,3.73,4.88,5.37,2.45,3.63,3.66,1.54,2.62
CCTACTGGGCCATTCAGAGGTGATTGATCATATG,0.207,0.611,0.223,-0.252,0.178,0.505,-0.356,-0.44
GCTAGTTGGTCAGTAAAAGGTCACAGACCGGTCG,5.24,5.64,5.2,0.262,5.7,3.79,1.68,1.13
CTCGAAAAGTCGTGCTCAGGTGAGTATACCAAAC,0.216,0.157,-0.0265,0.322,0.0508,1.75,0.807,-0.43
ACTAGCAGGCCAAGTTTCGGTCACTCAAACAAAG,1.95,1.68,1.53,0.194,-0.395,0.604,0.212,-0.0934
TTACCAAGGTGAGCTGAGGTCGTGGATCCAACTC,1.97,1.47,0.791,-0.207,1.82,4.83,2.55,0.927
